According to PubChem BioAssay:
For some assays here: Measured potencies and affinities stand elsewhere. Active and inactive are the calls of the source. Unless noted, how the calls were made is not given here.

Columns and labels:
[1] = antimalarial activity against Dd2 strain (AID 2302;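 active means growth inhibition above 50% at the single 2 µM test dose, taken to imply half-maximal potency below 2 µM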;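 further: 0% = DMSO untreated growth and 100% = chloroquine plus artemisinin killed control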); conditions: P. falciparum Dd2 in RBCs, LDH growth readout, 72 h; at 2 µM; hits give high values
[2] = HepG2 cytotoxicity, primary screen, cytotoxicity control for P. falciparum antimalarial project, cell-based, ATP luminescence (AID 2303;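 active means inhibition above 50%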;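 further: 0% = DMSO wells and 100% = digitonin-killed cells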); conditions: HepG2 viability, 24-48 h, at 10 µM, hits give high values
[3] = target: L-lactate dehydrogenase (Plasmodium falciparum (isolate CDC / Honduras)) (UniProt Q27743); test: PfLDH activity inhibition – cell lysate, 3D7 strain, counter-screen for P. falciparum growth inhibition project (AID 2304);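 further: 0% = vehicle and 100% = reference inhibitor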; conditions: P. falciparum 3D7 crude extract, LDH APAD/NBT absorbance; at 2 µM; hits give high values
[4] = inhibition of 3D7 malaria parasite growth – strain 3D7 (AID 2306);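 further: 0% = DMSO wells and 100% = chloroquine plus artemisinin control wells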; conditions: P. falciparum 3D7 erythrocytic growth, LDH absorbance, 72 h; at 2 µM; hits give high values
[5] = target: Calcium-dependent protein kinase 1 (Plasmodium falciparum (isolate 3D7)) (UniProt P62344); test: PfCDPK1 kinase inhibitors, biochemical, TCAMS library (AID 1159585; cut-off not given, nearly all actives have IC50 up to about 0.98 µM;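 further: inhibitors leave more ATP so luminescence rises with inhibition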); conditions: recombinant PfCDPK1, Kinase-Glo ATP depletion luminescence
[6] = target: Plasmodium falciparum protein kinase 6 (PK6, PF3D7_1337100) (UniProt Q8IDW1); test: PfPK6 kinase inhibitors, biochemical, TCAMS library (AID 1159586); conditions: recombinant PfPK6, Kinase-Glo ATP depletion luminescence
[7] = target: Protein kinase 7 (PK7), Plasmodium falciparum 3D7 (PF3D7_0213400) (UniProt Q7YTF7); test: inhibition of Plasmodium PK7 catalytic activity – biochemical, TCAMS antimalarial set, Kinase-Glo luminescence (AID 1159587); conditions: recombinant PfPK7, Kinase-Glo ATP depletion luminescence
[8] = target: Calcium-dependent protein kinase 4 (Plasmodium falciparum (isolate 3D7)) (UniProt Q8IBS5); test: PfCDPK4 kinase inhibitors, biochemical, TCAMS library (AID 1159588; cut-off not given, nearly all actives have IC50 up to about 0.91 µM); conditions: recombinant PfCDPK4, Kinase-Glo ATP depletion luminescence
Calcium-dependent protein kinase 4 (Plasmodium falciparum (isolate 3D7)), sequence (Q8IBS5 whole entry, looked up): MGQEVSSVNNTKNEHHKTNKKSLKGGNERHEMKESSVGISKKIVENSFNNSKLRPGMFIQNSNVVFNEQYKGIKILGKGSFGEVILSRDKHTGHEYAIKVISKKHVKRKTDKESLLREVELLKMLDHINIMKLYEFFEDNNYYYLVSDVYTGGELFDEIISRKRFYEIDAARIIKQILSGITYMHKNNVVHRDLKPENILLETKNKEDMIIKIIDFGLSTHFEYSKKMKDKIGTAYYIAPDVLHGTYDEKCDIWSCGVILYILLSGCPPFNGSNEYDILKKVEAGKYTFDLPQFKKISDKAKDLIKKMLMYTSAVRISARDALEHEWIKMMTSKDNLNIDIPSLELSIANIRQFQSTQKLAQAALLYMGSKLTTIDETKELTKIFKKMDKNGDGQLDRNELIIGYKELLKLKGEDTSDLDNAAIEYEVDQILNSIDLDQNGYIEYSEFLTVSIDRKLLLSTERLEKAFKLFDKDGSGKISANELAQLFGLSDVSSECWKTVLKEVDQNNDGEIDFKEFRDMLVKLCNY

Protein kinase 7 (PK7), Plasmodium falciparum 3D7 (PF3D7_0213400), sequence (Q7YTF7 1-343): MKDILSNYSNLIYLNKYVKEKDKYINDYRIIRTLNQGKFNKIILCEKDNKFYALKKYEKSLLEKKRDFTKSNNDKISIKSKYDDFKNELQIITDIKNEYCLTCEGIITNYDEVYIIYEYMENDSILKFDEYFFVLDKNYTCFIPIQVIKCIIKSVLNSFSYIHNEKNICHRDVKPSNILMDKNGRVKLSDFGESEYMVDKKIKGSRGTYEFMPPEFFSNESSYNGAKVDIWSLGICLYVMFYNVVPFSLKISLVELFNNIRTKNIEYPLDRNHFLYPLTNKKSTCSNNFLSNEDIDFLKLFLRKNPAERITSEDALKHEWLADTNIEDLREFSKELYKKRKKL
Plasmodium falciparum protein kinase 6 (PK6, PF3D7_1337100), sequence (Q8IDW1 1-305): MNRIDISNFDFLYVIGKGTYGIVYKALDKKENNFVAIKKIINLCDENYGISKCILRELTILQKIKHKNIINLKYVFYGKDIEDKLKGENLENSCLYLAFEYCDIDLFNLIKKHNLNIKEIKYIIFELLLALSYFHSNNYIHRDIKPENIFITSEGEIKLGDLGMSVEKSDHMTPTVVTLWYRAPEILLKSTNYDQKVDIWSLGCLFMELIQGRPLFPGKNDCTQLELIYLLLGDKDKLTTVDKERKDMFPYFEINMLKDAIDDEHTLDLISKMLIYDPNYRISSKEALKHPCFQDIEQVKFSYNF
Calcium-dependent protein kinase 1 (Plasmodium falciparum (isolate 3D7)), sequence (P62344 whole entry, looked up): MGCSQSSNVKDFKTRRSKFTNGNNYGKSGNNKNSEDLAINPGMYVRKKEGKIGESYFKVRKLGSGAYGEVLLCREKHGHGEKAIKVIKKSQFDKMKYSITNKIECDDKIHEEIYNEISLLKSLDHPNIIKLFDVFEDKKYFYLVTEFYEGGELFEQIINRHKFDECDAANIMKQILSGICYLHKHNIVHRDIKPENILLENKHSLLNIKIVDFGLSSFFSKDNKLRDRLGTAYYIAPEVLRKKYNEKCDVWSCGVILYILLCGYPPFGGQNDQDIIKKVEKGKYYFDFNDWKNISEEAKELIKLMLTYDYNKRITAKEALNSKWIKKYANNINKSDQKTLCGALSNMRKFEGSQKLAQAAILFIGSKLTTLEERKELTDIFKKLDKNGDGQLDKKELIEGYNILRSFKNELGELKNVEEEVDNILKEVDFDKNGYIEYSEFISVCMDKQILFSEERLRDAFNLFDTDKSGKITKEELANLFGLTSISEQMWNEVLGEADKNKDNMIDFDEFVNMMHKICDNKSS
L-lactate dehydrogenase (Plasmodium falciparum (isolate CDC / Honduras)), sequence (Q27743 whole entry, looked up): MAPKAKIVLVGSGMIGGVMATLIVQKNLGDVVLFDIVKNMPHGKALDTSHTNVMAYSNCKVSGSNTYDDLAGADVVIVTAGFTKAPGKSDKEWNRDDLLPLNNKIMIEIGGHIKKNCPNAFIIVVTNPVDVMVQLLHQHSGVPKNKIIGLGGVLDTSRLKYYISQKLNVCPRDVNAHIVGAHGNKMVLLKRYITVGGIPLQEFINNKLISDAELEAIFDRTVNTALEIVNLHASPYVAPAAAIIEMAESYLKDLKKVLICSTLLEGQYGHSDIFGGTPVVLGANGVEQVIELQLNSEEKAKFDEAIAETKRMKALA

O=C(Nc1ccc(-c2csc(-c3nc4ccccc4[nH]3)c2)cc1)Nc1ccc(Cl)c(Cl)c1
inactive: growth inhibition [1] 18% | inhibition [3] -6% | outcome [5] | outcome [6] | outcome [7] | outcome [8]
active: inhibition [2] 75% | growth inhibition [4] 93%

Cc1cc(NN=CC=Cc2ccccc2)c2ccccc2n1
inactive: inhibition [2] 19% | inhibition [3] 1% | outcome [5] | outcome [6] | outcome [7] | outcome [8]
active: growth inhibition [1] 69% | growth inhibition [4] 101%

Cc1cc(Cl)c(S(=O)(=O)N(C)c2ccccc2)cc1OCC(=O)NC1CCCCC1
inactive: inhibition [2] 3% | inhibition [3] -3% | outcome [5] | outcome [6] | outcome [7] | outcome [8]
active: growth inhibition [1] 94% | growth inhibition [4] 99%

COc1ccc2c(NN=Cc3ccccc3)ccnc2c1
inactive: inhibition [2] 18% | inhibition [3] -5% | outcome [5] | outcome [6] | outcome [7] | outcome [8]
active: growth inhibition [1] 98% | growth inhibition [4] 101%

CC1=C(C(=O)Nc2ccccc2)C(c2ccc([N+](=O)[O-])cc2)n2ncc(C(=O)Nc3ccccc3)c2N1 (stereo not given)
active: growth inhibition [1] 68% | growth inhibition [4] 86%
inactive: inhibition [2] 9% | inhibition [3] -1% | outcome [5] | outcome [6] | outcome [7] | outcome [8]

CC(C)N(Cc1cnc(N)c(C#N)n1)c1ccc(Cl)c(Cl)c1
active: growth inhibition [1] 63% | growth inhibition [4] 97%
inactive: inhibition [2] -1% | inhibition [3] -5% | outcome [5] | outcome [6] | outcome [7] | outcome [8]

Cc1cc(N[C@@H](CC(C)C)C(=O)NCc2cccs2)nc(Nc2ccccc2)n1
inactive: inhibition [2] 18% | inhibition [3] 1% | outcome [5] | outcome [6] | outcome [7] | outcome [8]
active: growth inhibition [1] 57% | growth inhibition [4] 100%

COC(=O)c1ccc2nc(-c3ccc(C(=O)NC4CCN(Cc5ccccc5)CC4)s3)[nH]c2c1
inactive: inhibition [2] -7% | inhibition [3] -4% | outcome [5] | outcome [6] | outcome [7] | outcome [8]
active: growth inhibition [1] 71% | growth inhibition [4] 99%

Cc1ccccc1Nc1nc(NCc2ccccc2)nc2ccccc12
active: growth inhibition [4] 88%
inactive: growth inhibition [1] 35% | inhibition [2] 39% | inhibition [3] -3% | outcome [5] | outcome [6] | outcome [7] | outcome [8]

CCNc1cc(C)nc(Nc2ccc(NC(=O)c3cccs3)cc2)n1
active: growth inhibition [1] 50% | growth inhibition [4] 101%
inactive: inhibition [2] 21% | inhibition [3] 0% | outcome [5] | outcome [6] | outcome [7] | outcome [8]

CCN(CC)CCN(Cc1ccc(-c2ccc(C(F)(F)F)cc2)cc1)C(=O)Cn1c(SCc2ccc(F)c(F)c2F)nc(=O)c2c1CCC2
active: growth inhibition [1] 96% | inhibition [2] 100% | growth inhibition [4] 91%
inactive: inhibition [3] -4% | outcome [5] | outcome [6] | outcome [7] | outcome [8]

O=C(CNC1CCCCC1)Nc1cccc(C(=O)Nc2cccc(C(F)(F)F)c2)c1
active: growth inhibition [1] 80% | growth inhibition [4] 93%
inactive: inhibition [2] 17% | inhibition [3] -6% | outcome [5] | outcome [6] | outcome [7] | outcome [8]

O=C(NC1CCN(Cc2ccccc2)CC1)c1cc(-c2ccncc2)nc2ccc(Cl)cc12
inactive: growth inhibition [1] 27% | inhibition [2] 17% | inhibition [3] 0% | outcome [5] | outcome [6] | outcome [7] | outcome [8]
active: growth inhibition [4] 97%

Cc1cc(Oc2ccc(-n3ccnc3)cc2)nc(N2CCN(CCCN3CCCC3)CC2)n1
inactive: growth inhibition [1] 7% | inhibition [2] 5% | inhibition [3] 0% | outcome [5] | outcome [6] | outcome [7] | outcome [8]
active: growth inhibition [4] 90%

CN1CCC(C(=O)N(Cc2ccc(-c3ccc(CNCCc4ccc(S(C)(=O)=O)cc4)cn3)cc2)Cc2ccc3c(c2)OCO3)CC1
active: growth inhibition [1] 51% | growth inhibition [4] 91%
inactive: inhibition [2] 16% | inhibition [3] -3% | outcome [5] | outcome [6] | outcome [7] | outcome [8]

Cn1nccc1C(=O)NCCNCc1ccc(-c2ccc(-c3nc4ccccc4[nH]3)s2)cc1
active: growth inhibition [1] 97% | growth inhibition [4] 101%
inactive: inhibition [2] 23% | inhibition [3] -9% | outcome [5] | outcome [6] | outcome [7] | outcome [8]

Cc1ccccc1C1CCN(c2ccc(C(=O)Nc3ccccc3)cn2)CC1
active: growth inhibition [1] 94% | inhibition [2] 53% | growth inhibition [4] 95%
inactive: inhibition [3] -2% | outcome [5] | outcome [6] | outcome [7] | outcome [8]

NC(N)=NCC=C(c1ccccc1)c1ccccc1
active: growth inhibition [1] 83% | growth inhibition [4] 94%
inactive: inhibition [2] 9% | inhibition [3] 1% | outcome [5] | outcome [6] | outcome [7] | outcome [8]

Cc1cccc2[nH]c(-c3ccc(-c4ccc(CNCc5cnn(-c6ccccc6)n5)cc4)s3)nc12
inactive: growth inhibition [1] 48% | inhibition [2] 16% | inhibition [3] -3% | outcome [5] | outcome [6] | outcome [7] | outcome [8]
active: growth inhibition [4] 97%

Cc1ccc2nc(C)cc(NN=CC=Cc3ccccc3)c2c1
active: growth inhibition [4] 92%
inactive: growth inhibition [1] 28% | inhibition [2] 0% | inhibition [3] 4% | outcome [5] | outcome [6] | outcome [7] | outcome [8]

CCCCCCCNc1cc(C)nc2ccc(OC)cc12
inactive: inhibition [2] 30% | inhibition [3] -2% | outcome [5] | outcome [6] | outcome [7] | outcome [8]
active: growth inhibition [1] 100% | growth inhibition [4] 101%

CCCc1cc(N2CCC(N3CCCC3)CC2)nc(Nc2ccc(OC)cc2)n1
inactive: growth inhibition [1] 14% | inhibition [2] 15% | inhibition [3] 6% | outcome [5] | outcome [6] | outcome [7] | outcome [8]
active: growth inhibition [4] 94%

O=C(NC1CCC(N2CCC(c3nc4ccccc4s3)CC2)CC1)c1cc2ccccc2[nH]1 (stereo not given)
active: growth inhibition [4] 94%
inactive: growth inhibition [1] 37% | inhibition [2] 23% | inhibition [3] -1% | outcome [5] | outcome [6] | outcome [7] | outcome [8]

CC(C)c1cc(C(=O)N[C@@H](Cc2ccccc2)[C@H](O)CNC2CCCCC2)cc(N2CCCC2=O)c1
active: growth inhibition [1] 98% | growth inhibition [4] 101%
inactive: inhibition [2] -11% | inhibition [3] 5% | outcome [5] | outcome [6] | outcome [7] | outcome [8]

O=C(c1cccc(-c2ccc(-c3nc4ccc(C(F)(F)F)cc4[nH]3)cc2)c1)N1CCCCC1CN1CCC(O)C1 (stereo not given)
inactive: inhibition [2] 19% | inhibition [3] 4% | outcome [5] | outcome [6] | outcome [7] | outcome [8]
active: growth inhibition [1] 101% | growth inhibition [4] 92%

CCCCNC[C@@H](O)[C@H](Cc1ccccc1)NC(=O)c1cc2c3c(c1)c(CC)cn3CCS(=O)(=O)N2C
inactive: inhibition [2] -6% | inhibition [3] -3% | outcome [5] | outcome [6] | outcome [7] | outcome [8]
active: growth inhibition [1] 98% | growth inhibition [4] 99%

CS(=O)(=O)NCCCNCc1ccc(-c2ccc(-c3nc4ccc(C(F)(F)F)cc4[nH]3)cc2)cc1
inactive: inhibition [2] 25% | inhibition [3] 1% | outcome [5] | outcome [6] | outcome [7] | outcome [8]
active: growth inhibition [1] 83% | growth inhibition [4] 100%

O=c1cc(NCCCNCc2sc(Br)c(Br)c2Br)[nH]c2ccccc12
active: growth inhibition [4] 90%
inactive: growth inhibition [1] 38% | inhibition [2] 0% | inhibition [3] 5% | outcome [5] | outcome [6] | outcome [7] | outcome [8]

N#Cc1ccc2c(c1)CCN(CCC1CCC(NC(=O)/C=C/c3cccc4cc[nH]c34)CC1)CC2 (stereo not given)
active: growth inhibition [4] 89%
inactive: growth inhibition [1] 29% | inhibition [2] 22% | inhibition [3] -3% | outcome [5] | outcome [6] | outcome [7] | outcome [8]

O=S(=O)(c1c(Cl)cc(Cl)cc1Cl)N1CCCCC(c2ccc(Cl)cc2)=N1
active: growth inhibition [1] 93% | growth inhibition [4] 95%
inactive: inhibition [2] 11% | inhibition [3] 3% | outcome [5] | outcome [6] | outcome [7] | outcome [8]

FC(F)(F)COc1ccc(CCNCCCCNCCc2ccc(OCC(F)(F)F)c3ccccc23)c2ccccc12
active: growth inhibition [1] 70% | inhibition [2] 100% | growth inhibition [4] 99%
inactive: inhibition [3] 4% | outcome [5] | outcome [6] | outcome [7] | outcome [8]

Cc1ccc(CNc2cc(C(F)(F)F)nc(-c3ccc(S(C)(=O)=O)cc3)n2)cc1
active: growth inhibition [1] 72% | growth inhibition [4] 89%
inactive: inhibition [2] 2% | inhibition [3] -4% | outcome [5] | outcome [6] | outcome [7] | outcome [8]

Fc1ccc2nc(-c3ccc(-c4ccc(CNCC5CCCO5)cc4)cc3)[nH]c2c1 (stereo not given)
inactive: inhibition [2] 26% | inhibition [3] -3% | outcome [5] | outcome [6] | outcome [7] | outcome [8]
active: growth inhibition [1] 100% | growth inhibition [4] 101%

O=C(Nc1cccc(C(F)(F)F)c1)c1cc([N+](=O)[O-])cc2cn[nH]c12
active: growth inhibition [1] 69% | inhibition [2] 60% | growth inhibition [4] 101%
inactive: inhibition [3] 3% | outcome [5] | outcome [6] | outcome [7] | outcome [8]

Cc1cccc2[nH]c(-c3cccc(-c4ccc(NC(=O)c5cccc(C(N)=O)c5)cc4)c3)nc12
inactive: inhibition [2] 25% | inhibition [3] 4% | outcome [5] | outcome [6] | outcome [7] | outcome [8]
active: growth inhibition [1] 61% | growth inhibition [4] 100%

O=C(Nc1cccc(CN2CCCN(Cc3ccc(O)cc3)CC2)c1)c1cc(F)cc(F)c1
active: growth inhibition [4] 100%
inactive: growth inhibition [1] 13% | inhibition [2] 15% | inhibition [3] 0% | outcome [5] | outcome [6] | outcome [7] | outcome [8]

O=C(/C=C/c1ccc(Cl)cc1)NCCCCCN1CCC(C(=O)Nc2cccc(Cl)c2)CC1
inactive: growth inhibition [1] -6% | inhibition [2] 22% | inhibition [3] -8% | outcome [5] | outcome [6] | outcome [7] | outcome [8]
active: growth inhibition [4] 97%

COC(=O)c1cc(/C(C)=N/Nc2nc3ccccc3[nH]2)ccc1O
inactive: inhibition [2] 9% | inhibition [3] -1% | outcome [5] | outcome [6] | outcome [7] | outcome [8]
active: growth inhibition [1] 75% | growth inhibition [4] 101%

CN(C)C(CNC(=O)c1cc(-c2ccncc2)c(-c2cc3ccccc3[nH]2)o1)c1ccccc1 (stereo not given)
active: growth inhibition [1] 62% | growth inhibition [4] 96%
inactive: inhibition [2] 3% | inhibition [3] -2% | outcome [5] | outcome [6] | outcome [7] | outcome [8]

Cc1cc(N[C@@H](CC(C)C)C(=O)NCc2cccc(F)c2)nc(NCC2CCCCC2)n1
active: growth inhibition [1] 70% | growth inhibition [4] 99%
inactive: inhibition [2] 3% | inhibition [3] -3% | outcome [5] | outcome [6] | outcome [7] | outcome [8]
